# MITF TRPM1 inh: reduces MITF-dependent TRPM1 promoter luciferase signal | SK-MEL-5 TRPM1 promoter luciferase, 24 h | inhibition, % at 12.5 µM | actives 0.83% (n = 330,000);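 active = mean inhibition across replicates of 60% or more, whatever share of single replicates reaches that level; inconclusive = some that reach 60%, reason not given; inactive = mean inhibition across replicates below 60%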
# HIF-2a inh: HIF-2a inhibition | actives 0.72% (n = 360,000) | 786-0 RCC cells HIF-2a reporter, luciferase luminescence, overnight | inhibition, % at 18.8 µM;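 active = inhibition of the luminescence signal of 40% or more relative to plate controls, in a single-dose primary screen at 18.75 µM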
# Shn3 inh set2: reduces Shn3 3'UTR luciferase signal in osteoblasts. inhibition, % at 12.5 µM. Clone20 osteoblast Shn3 3'UTR firefly luciferase, 24 h. actives 0.52% (n = 360,000);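 active = mean inhibition of at least 75% with every replicate also reaching 75%; inconclusive = mean inhibition at least 75% but some replicate below; inactive = mean inhibition below 75%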;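 note: 0% = median of neutral control wells and 100% = pilot-screen positive control compound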
# CF NFkB inh: blocks PAF-induced NF-kB reporter in cystic fibrosis cells. actives 0.86% (n = 360,000). inhibition, % at 5 µM. KKLEB NF-kB-GFP reporter, GFP fluorescence overnight;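 active = at least 50% inhibition at 5 µM, scaled per plate between neutral and stimulator controls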;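 note: PAF is a Pseudomonas aeruginosa culture filtrate used as stimulus; plate controls were PAF-stimulated DMSO wells for no effect and unstimulated DMSO wells for full effect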
# Peg3 prom inh-1: inhibitors of Peg3 promoter. HeLa PEG-Prom luciferase reporter, luminescence, overnight. inhibition, % at 20 µM. actives 1.7% (n = 360,000);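 active = inhibition of at least 50% at 20 µM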
# KKLEB cytotox: counter-screen for CF NF-kB inhibitors: cytotoxicity. activity change (cytotoxicity), % at 5 µM. actives 0.36% (n = 360,000). AID 602141. KKLEB CF airway cells viability, ATPlite luminescence, overnight; stronger effect = lower value; cells stimulated with P. aeruginosa culture filtrate;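 active = corrected activity change at or below -50% at 5 µM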
# Peg3 prom inh-2: confirmation of Peg3 promoter inhibitors | inhibition, % at 20 µM | actives 84% (n = 1,300) | HeLa PEG-Prom luciferase reporter, luminescence, overnight | shares compounds with Peg3 prom inh-1 | AID 602417;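 active = at 20 µM dose, 40% or more inhibition averaged across four replicates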
# CF NFkB inh conf: CF NF-kB inhibition confirmation, single concentration; AID 602472; shares compounds with CF NFkB inh; actives 64% (n = 1,300); KKLEB CF airway cells, PAF-induced NF-kB-GFP fluorescence, overnight; inhibition, % at 5 µM; in the data active = inhibition above about 40%;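 note: stimulus PAF is a Pseudomonas aeruginosa filtrate and not platelet activating factor; plate controls were DMSO wells with stimulus for no effect and unstimulated DMSO wells for full effect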
# Mdm2 MdmX conf: confirmation of inhibitors of human Mdm2/MdmX interaction, set 2. AID 504601. inhibition, % at 8 µM. shares compounds with HIF-2a inh. SaOS-2 split-luciferase Mdm2/MdmX complementation, luminescence. actives 99% (n = 740);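 active = mean inhibition of the luminescence signal across two replicates at or above 26 percent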
# HIF-2a conf: confirmation of HIF-2a inhibitors; shares compounds with HIF-2a inh; 786-0 RCC cells, HIF-2a luciferase reporter luminescence, overnight; inhibition, % at 18.8 µM; actives 56% (n = 1,800); AID 651580;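 active = mean inhibition across four replicates of at least 40 percent at the single tested concentration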
# HIF-1a counter: counter-screen for HIF-2a inhibitors: HIF-1a inhibition in MiaPaCa-2 cells; shares compounds with HIF-2a inh; MiaPaCa-2 HIF-1a luciferase reporter, desferoxamine, overnight; inhibition, % at 18.8 µM; actives 72% (n = 1,800); AID 651589;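 active = mean inhibition of the reporter signal across four replicates at the single tested dose of 50% or more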
# * marks the source's active call; other numbers are inactive results; ? = inconclusive; · = no result shown. A selection: hits, their analogues and other compounds. The true share with any hit is near 2.8%.
SMILES,MITF TRPM1 inh,HIF-2a inh,Shn3 inh set2,CF NFkB inh,Peg3 prom inh-1,KKLEB cytotox,Peg3 prom inh-2,HIF-2a conf,HIF-1a counter,others
Cc1cc(-n2c(SCc3ccccc3F)nc3n[nH]c(C)c3c2=N)ccc1Cl,0,-1,15,-6,21,-4,·,·,·,
O=C1/C(=C/c2cccc(F)c2)Oc2cc(O)ccc21,-3,-115,-3,-6,-117,7,·,·,·,
CCCC(=O)NC(c1ccc(C)cc1)c1ccc2cccnc2c1O (stereo not drawn),·,11,74,-3,63*,7,67*,·,·,Mdm2 MdmX conf=89*
COc1ccc(Nc2oc(COc3ccccc3OC)nc2C#N)cc1,17,59*,24,-4,77*,5,51*,62*,57*,
O=C(/C=C/c1cc(Br)ccc1O)c1ccco1,51,94*,12,94*,107*,-2,99*,46*,102*,
C=C1CC2(OC1=O)c1ccccc1CCc1ccccc12,108*,90*,100*,89*,97*,-85*,97*,98*,107*,
Cc1ccc(C(=O)OCC(=O)NC(=O)NCc2ccccc2)cc1C,2,4,-7,4,-17,3,·,·,·,
COc1ccc(CNC(=O)Nc2nc(C(N)c3ccccc3)cs2)cc1 (stereo not drawn),·,3,7,18,19,-4,·,·,·,
Nc1nonc1-n1nnc(C(=O)N/N=C/c2ccccc2)c1CN1CCc2ccccc21,16,-2,18,-13,14,-6,·,·,·,
Nc1ccc2c(c1)OC1(CCCC1)O2,62*,52*,78,14,77*,11,56*,19,79*,Mdm2 MdmX conf=31*
CC(C)(C)c1ccc(C(=O)O/N=C(\N)c2ccccn2)cc1,78*,82*,63,47,111*,-38,99*,85*,84*,
Cn1cnc([N+](=O)[O-])c1S(=O)(=O)Nc1ccccc1,9,-2,-16,34,-1,-4,·,·,·,
CCCCCCCCCCCCCCC(O)C[N+](C)(CCO)CCO (stereo not drawn),3,73*,-7,55*,70*,-34,73*,39,84*,CF NFkB inh conf=56*
Cc1cc(OCC(=O)OCC(=O)NCc2ccco2)ccc1Cl,-4,11,5,16,4,4,·,·,·,
Cc1nnc(NC(=O)CC23CC4CC(CC(C4)C2)C3)s1,·,-2,12,13,-5,-4,·,·,·,
Cc1ccc(C(=O)NCCc2cccs2)cc1,54,44*,38,-13,62*,-24,44*,62*,57*,
CN(C(=O)OC(C)(C)C)c1ccc(-c2nc3ccccc3s2)cc1,94*,88*,81,28,90*,-81*,92*,95*,99*,
COc1cccc(-c2csc(/C(C#N)=C/Nc3cc4oc5ccccc5c4cc3OC)n2)c1,3,0,-7,-12,3,16,·,·,·,
CSCC[C@@H](CO)NC(=O)[C@H]1O[C@@H](n2ccc(=O)[nH]c2=O)[C@H](O)[C@@H]1O,·,5,11,-46,0,1,·,·,·,
COc1ccc(NCC(=O)NN=C2CCS(=O)(=O)c3ccc(F)cc32)cc1,·,3,-5,4,12,-2,·,·,·,
COc1cccc(C(=O)N2CCN(C(=O)COc3ccc4ccccc4c3)CC2)c1,-1,-25,-8,22,-31,-12,·,·,·,
Cc1ccc(S(=O)(=O)N2[C@H](c3ccc(Cl)cc3)CC(=O)[C@@H]3CN(S(=O)(=O)c4ccccc4C)[C@H](c4ccc(Cl)cc4)C[C@@H]32)cc1,·,-11,64,36,23,3,·,·,·,
Cc1cc(C(=O)Nc2cccc(C(=O)O)c2)oc1C,87*,81*,61,6,82*,-3,52*,78*,-15,
Cc1ccc2nc(NC(=O)c3ccccn3)sc2c1,94*,80*,55,-5,106*,-67*,96*,89*,80*,Mdm2 MdmX conf=102*
CN(C)c1ccc(C(=O)c2ccc(O)cc2O)cc1,-56,-142,-81,10,-219,10,·,·,·,
SMILES,MITF TRPM1 inh,HIF-2a inh,Shn3 inh set2,CF NFkB inh,Peg3 prom inh-1,KKLEB cytotox,Peg3 prom inh-2,HIF-2a conf,HIF-1a counter,others
COc1ccc(Cl)c2sc(N(CCN(C)C)C(=O)CCS(=O)(=O)c3ccc(C)cc3)nc12,5,2,-4,17,18,-12,·,·,·,
CC(C)Cc1nc2oc3c(NCCCN4CCOCC4)ncnc3c2c2c1CCC2,10,-45,62,17,5,-15,·,·,·,
C/C(=N\OCc1cccc(C(=O)O)c1)c1ccc(Cl)cc1,·,73*,37,-14,55*,4,36,79*,-104,
CC(=O)NC(c1ccc(Cl)cc1Cl)c1ccc2cccnc2c1O (stereo not drawn),52,25,89*,-12,56*,7,59*,·,·,Mdm2 MdmX conf=86*
CC(=O)N1CCCC(c2cc(C(=O)Nc3ccccc3)no2)C1 (stereo not drawn),·,72*,46,-26,65*,-8,73*,82*,60*,
N/C(=N\OC(=O)c1cccc(F)c1)c1ccccn1,-16,5,-1,-18,-14,-6,·,·,·,
COc1ccc(C(=O)OCC(=O)Nc2c(C)n(C)n(-c3ccccc3)c2=O)cc1OC,0,11,-27,-3,-2,14,·,·,·,
COc1cc(/C=C(\C#N)c2nc3ccccc3[nH]2)ccc1OC(=O)c1ccco1,-1,-168,-76,-48,-97,3,·,·,·,
Cc1ccc(N(Cc2cc(=O)[nH]c3ccccc23)C(=O)CCl)c(C)c1,?,19,-4,42,71*,-15,76*,·,·,Mdm2 MdmX conf=101*
Cc1ccc(C(=O)N2N=C(CC(C)C)CC2(O)C(F)(F)F)o1 (stereo not drawn),5,19,1,4,14,-1,·,·,·,
CCN(C[C@H]1N[C@@](C)(C(=O)OC)[C@H]2C(=O)N(Cc3ccccc3)C(=O)[C@@H]12)C(=O)Nc1ccc(F)cc1,-2,-1,62,6,1,-2,·,·,·,
CCOC(=O)c1cnc(Nc2nc3ccccc3o2)nc1C,57,74*,50,-13,79*,-24,69*,81*,71*,
N#Cc1c(N)nc(SCc2ccncc2)c(C#N)c1-c1cccs1,8,45*,58,4,54*,-4,70*,29,61*,
Cc1ccc(NC(=O)/C=C/c2ccco2)cc1S(=O)(=O)N1CCCCCC1,16,-18,31,15,-12,7,·,·,·,

# Screening results as filed in PubChem.
